# Bioassay records: PubChem BioAssay, National Center for Advancing Translational Sciences (NCATS)
# DRD3 agonist: qHTS of D3 Dopamine Receptor Agonist: qHTS; AID 652048, 2013; 410,000 tested, 0.58% active; D3R DiscoveRx beta-arrestin cells, luminescence, 90 min; D(3) dopamine receptor (Homo sapiens), P35462; max activation, %; in the data active = max activation above about 30%; also: 0% is about no effect
# Target sequence (P35462 whole entry, looked up): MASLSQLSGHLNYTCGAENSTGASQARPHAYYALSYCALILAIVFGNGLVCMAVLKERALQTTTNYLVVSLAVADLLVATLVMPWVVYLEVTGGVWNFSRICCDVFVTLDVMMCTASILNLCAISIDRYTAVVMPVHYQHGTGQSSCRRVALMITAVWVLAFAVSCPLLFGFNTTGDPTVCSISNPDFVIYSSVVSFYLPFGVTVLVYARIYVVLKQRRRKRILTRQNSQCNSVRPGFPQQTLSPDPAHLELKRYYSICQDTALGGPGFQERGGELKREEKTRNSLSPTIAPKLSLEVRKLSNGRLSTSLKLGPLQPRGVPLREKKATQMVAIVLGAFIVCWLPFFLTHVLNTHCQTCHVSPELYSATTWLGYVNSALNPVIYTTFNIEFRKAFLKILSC
#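 Cells at 1500/well, incubated overnight, then treated with pinned compounds (dopamine as control) for 90 min at 37 degrees C. DiscoveRx reagent added for 30 - 60 minutes at room temperature; luminescence read.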
# DRD3 antagonist: qHTS of D3 Dopamine Receptor Antagonist: qHTS; D3R cells, DiscoveRx beta-arrestin luminescence, antagonist mode; active compounds read low; D(3) dopamine receptor (Homo sapiens), P35462; max response, negative = inhibition, %; 360,000 tested, 2.5% active; in the data active = max response below about -50%; also: % is scaled to controls: 0 for no effect and ±100 for the full control effect
#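 Cells plated overnight at 1500 cells/well, then exposed to library compounds with dopamine controls for 90 minutes at 37 degrees C. DiscoveRx reagent added for 30–60 minutes at room temperature; luminescence read, quantitative HTS format.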
# D1 antag: Antagonist of Human D 1 Dopamine Receptor: qHTS | D(1A) dopamine receptor (Homo sapiens), P21728 | HEK293 TREx D1 cells, calcium flux, dopamine EC80; active compounds read low | activity change, negative = inhibition, % at 10 µM | 360,000 tested, 3.2% active; in the data active = activity change below about -30%; also: % is scaled to controls: 0 for no effect and ±100 for the full control effect
#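 Inducible Hek293 Trex D1 cells (tetracycline, overnight, 30 C). Calcium dye 30–90 min RT. Antagonist mode: EC80 dopamine added after 180 s compound read.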
# D1 potentiator: Potentiators of Human D1 Dopamine Receptor: qHTS | 360,000 tested, 0.036% active | D(1A) dopamine receptor (Homo sapiens), P21728 | AID 504651, 2011 | potentiation, % at 10 µM | HEK293 TREx D1 cells, calcium flux, dopamine EC20 potentiation; in the data active = potentiation above about 30%; also: 0% is about no effect
# D1 ag: Allosteric Agonists of the Human D1 Dopamine Receptor: qHTS; D(1A) dopamine receptor (Homo sapiens), P21728; HEK293 T-REx D1 cells, calcium flux, agonist mode; activation, % at 2 µM; 360,000 tested, 1% active; AID 504660, 2011; in the data active = activation above about 30%; also: 0% is about no effect
#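 Inducible HEK293 T-REx D1 cells, force-coupled to calcium signalling, were plated at 4000 cells/well with tetracycline and held overnight at 30 C. After no-wash calcium dye loading, compound-evoked calcium rise over 180 s flagged agonists.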
# The depositor's hits bear a star; ? = inconclusive; / = no result given; ! = a repeat was not active. The list is not random: actives were taken first. Their share in the collection is about 6%.
SMILES,DRD3 agonist,DRD3 antagonist,D1 antag,D1 potentiator,D1 ag
CCc1ccc(NC(=O)CCn2cnc3ccccc3c2=O)cc1,-16.1,/,-10.5,0.2,-0.2
Cc1ccc(-n2c(-c3cc(-c4ccco4)[nH]n3)n[nH]c2=S)c(Br)c1,12.0,-4.3,-1.0,-1.9,-0.4
CC1CCCN(S(=O)(=O)c2ccc(NC(=O)CNC3CCCC3)cc2)C1 (centres undefined),-19.7,-9.4,-16.3,-5.2,1.1
COCCNC(=O)CSc1nc(-c2ccccc2C)nc2c1c(=O)n(C)c(=O)n2C,9.5,/,-0.6,3.6,1.5
Cc1cccc(NC(=S)NNC(=O)c2nn(C)cc2Cl)c1,-4.4,-98.8*,3.4,-1.6,0.5
Cc1ccc(C)c(S(=O)(=O)NCCc2csc(-c3ccc(Cl)cc3)n2)c1,-8.8,/,4.2,2.0,10.4
O=C(c1ccc(Cl)cc1)N1CCN(c2cccc3[nH]ccc23)CC1,2.6,4.5,5.0,-1.8,3.9
CC(C)CNC(=S)NNC(=O)c1csc2c1CCC(C)C2 (centres undefined),-33.5,-55.0*,3.1,3.9,-0.3
CCC(=O)N1CCCc2cc(S(=O)(=O)N3CCC(C(=O)Nc4ccc(F)c(F)c4)CC3)ccc21,-20.3,/,-32.4*,-7.3,1.4
COc1cccc(C(=O)Nc2ccc3nc(SCC(=O)N4CCc5ccccc54)sc3c2)c1,-0.1,/,-38.0*,-2.3,8.0
O=C1C(Cc2ccccc2)Nc2ncnc(N3CCN(c4ccccc4)CC3)c2N1Cc1ccccc1 (centres undefined),-28.6,-15.0,8.5,0.6,5.2
COc1cccc(NC(=O)c2c(-c3ccc(C)cc3)nnc3ccccc23)c1,2.4,/,11.1,-3.0,2.3
CCCC/C(C)=N/NC(=O)CN(c1ccc(Br)cc1)S(=O)(=O)c1ccccc1,-6.9,-8.7,-3.1,-4.1,2.8
CC[C@@H](CO)NCCN[C@@H](CC)CO,1.8,/,/,/,/
Cc1nn(CC(=O)O)c(C)c1[N+](=O)[O-],-5.8,-9.4,6.6,-4.2,3.3
O=C(/C=C/c1ccco1)Nc1ccc(Cl)c(-c2nc3cc(Cl)ccc3o2)c1,-12.9,/,-18.5,-1.9,7.3
Cc1ccc(CN2C(=O)C(Cc3ccccc3)Nc3ncnc(N4CCN(c5ccccc5)CC4)c32)cc1 (centres undefined),-65.3,-140.3*,3.1,-1.1,2.9
Cc1cc(/C=C\c2ccc3cc(N(C)C)ccc3[n+]2C)c(C)n1-c1ccccc1,-41.9,-60.7*,8.5,-4.3,5.0
O=C(c1ccccc1)c1ccc(OCCOCCN2CCN(Cc3ccccc3)CC2)cc1,-16.0,?,-33.2*,-10.3,28.9
O=C(c1ccc(-c2ccccc2)cc1)c1ccc([N+](=O)[O-])cc1,/,/,7.2,21.1,9.5
O=c1c2c(-c3ccccc3)csc2ncn1/N=C/c1c2ccccc2cc2ccccc12,14.3,29.9,/,-0.6,5.5
O=C(N/N=C/c1cccc2nccnc12)c1ccncc1,9.8,4.5,-14.7,-5.0,2.6
CCOC(=O)CC(NC(=O)Cn1nnc(-c2ccccc2F)n1)c1ccc(OC)cc1 (centres undefined),-6.8,-6.5,15.6,-3.9,12.5
COc1cccc(NC(=O)N(CCCN2CCOCC2)C(C)c2cc3ccccc3o2)c1 (centres undefined),-52.3,-69.8*,0.4,-0.6,3.7
O=C(c1ccc(C(F)(F)F)cc1)C1CCCN(C(=O)Cn2cncn2)C1 (centres undefined),-22.7,-13.3,-37.3*,7.8,3.9
SMILES,DRD3 agonist,DRD3 antagonist,D1 antag,D1 potentiator,D1 ag
O=C(CCc1ccccc1)Nc1cc(C(F)(F)F)ccc1Cl,-6.4,2.5,-11.8,1.2,4.3
CCn1cnc2c(Nc3ccc(CCC(=O)N=C(N)N)cc3)nc(C#N)nc21,/,/,-1.2,-2.0,-0.3
O=[N+]([O-])c1ccc(CS(=O)c2ccccc2)cc1 (centres undefined),-1.3,4.7,/,/,/
CCCCC(=O)Nc1cc(C)c(O)c(-c2nc3ncccc3o2)c1,-9.6,/,-5.8,-4.5,-0.9
CCCCn1cc(S(=O)(=O)c2cc(C)ccc2C)c(=O)c2cc(F)c(N3CCC(C)CC3)cc21,-18.2,/,-11.6,0.6,-1.2
CCCCNC(=O)C1(C)CCN1C(=O)c1ccc(C(F)(F)F)nc1C (centres undefined),-4.4,-5.6,/,/,/
COc1ccc(OC)c(NC(=O)c2cn3c4c(ccc(Cl)c4c2=O)OC(C)C3)c1 (centres undefined),-1.5,/,6.1,-0.7,-0.1
OC1(c2ccc(F)cc2)CCN(Cc2nnnn2Cc2cccs2)CC1,-3.6,-85.8*,-10.3,-5.4,1.5
CN1CCC(=NOc2ccc([N+](=O)[O-])cc2)CC1,-7.2,9.0,-51.9*,-9.2,10.7
COc1ccccc1N1CCN(C(=O)CSc2nc3ccccc3nc2Cc2ccc(C)cc2)CC1,34.3*,/,3.4,6.0,-1.1
O=C(CCC(=O)c1ccc(F)cc1)NN1C(=O)NC2(CCCCC2)C1=O,7.2,5.4,-0.7,-0.6,0.1
CCOC(=O)CCn1nc(-c2ccc(C)cc2)c2ccccc2c1=O,-0.6,4.7,-49.1*!,-10.2,1.5
O=C(COc1ccccc1)N1CCN(C(=O)c2ccco2)CC1,2.7,11.4,-9.5,-0.9,-0.2
CN(C)c1ccc(NC2=C(Cl)C(=O)c3ccccc3C2=O)cc1,-21.3,-93.2*,-65.7*,-12.6,9.1
O=C(CN1CCN(S(=O)(=O)N2CCCCC2)CC1)Nc1cc(Cl)cc(Cl)c1,-31.7,-2.6,5.5,-6.8,4.0
Cc1cccc(C(=O)Nc2ccc(S(=O)(=O)N3CCC(c4nc5ccccc5s4)CC3)cc2)c1,-11.4,/,-17.0,-1.4,0.2
O=C(NC1CCCCC1)c1cc2cc(Br)ccc2o1,-16.9,10.4,-7.6,2.8,4.3
COc1cc(O)c(C(CCN2CCN(c3ccccc3)CC2)c2cc(OC)c(OC)c(OC)c2)c(OC)c1 (centres undefined),-71.6,-137.4*,-86.9*,-12.2,4.2
COCCCn1c(SCc2ccccc2F)nc2c(sc3ccccc32)c1=O,-11.2,/,-8.6,-0.9,3.4
CN(C)c1ccc(/C=C/C(=O)c2c(O)c3ccccc3oc2=O)cc1,4.1,-3.9,-16.8,-4.0,155.8*
CCn1c(SC(C)C(=O)NCC2CCCO2)nc2scc(-c3ccccc3)c2c1=O (centres undefined),1.6,4.9,-26.1,-5.2,-0.1
NC(=O)COc1ccc(C(=O)NCC2(N3CCOCC3)CCCCC2)cc1,-2.0,14.6,-32.0*,0.4,0.3
